The text below walks through data of PubChem BioAssay AID1789 (The Scripps Research Institute Molecular Screening Center, 2009).

Usually inhibition stands for the drop in the measured response relative to a control, in per cent.

Each structure is given as a SMILES string. Screen size: about 290,000 compounds; about 2,700 (0.93%) were called active.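 How the source made its calls: active means inhibition above the screen-wide mean plus 3 SD, computed separately per campaign (cut at about 16% in these data); inactive means the rest.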 Shown is part of a subset that was picked to be rich in actives.

The test relates to Heat shock protein HSP 90 (rabbit reticulocyte lysate; luciferase refolding). Kind of test: HSP90 inhibitors, primary screen, cell lysate, luminescence (AID 1789).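 Further: 0% = DMSO wells and 100% = 60 µM geldanamycin wells; inhibitors lower the luminescence because luciferase stays unfolded.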 The settings on record: 3 h, at 5.6 µM, hits give high values.
Take `Oc1c(C=Nc2cccc3nsnc23)ccc2ccccc12`: the inhibition was 36.7% (active). Regarding `Fc1ccccc1/C=C1\CCCC2=C1Nc1ncnn1C2c1ccccc1F` (configuration not stated), the inhibition was 5.24% (inactive).

In the case of `CC(C)(C)OC(=O)c1c(N)n(CCCN2CCCC2=O)c2nc3ccccc3nc12`, the inhibition is 17.2% (active). Under `COc1cc(/C=N/NC(=O)c2ccccc2)ccc1OS(=O)(=O)c1ccccc1` stands -0.09% (inactive); under `COc1ccc(S(=O)(=O)NC(C)c2ccccc2)cc1C(=O)N1CCCCC1` (configuration not stated), -0.07% (inactive).

As for `O=C(Nc1ccccc1)c1ccc2c(c1)OCCCO2`, the inhibition was 31.5% (active). As for `CCOC(=O)C1=C(CCc2ccccc2)NC(=O)NC1c1ccc2ccccc2c1` (configuration not stated), the inhibition is 2.66% (inactive). Under `O=C(CC(n1cncn1)C(Cl)(Cl)Cl)c1ccc([N+](=O)[O-])cc1` (configuration not stated) stands -0.82% (inactive); under `O=C1CSC(c2ccccc2)N1c1nc(-c2ccc(Cl)cc2Cl)cs1` (configuration not stated), -0.17% (inactive). For the compound `CN(CCO)c1ccc(/C=N/Nc2nncc3ccccc23)cc1`, the inhibition is 58.9% (active). Under `COCCNc1ccc(-c2n[nH]c(=O)c3ccccc23)cc1[N+](=O)[O-]` stands 1.55% (inactive); under `CCOC(=O)c1ccccc1NS(=O)(=O)c1c(C)nc2sccn2c1=O`, -1.63% (inactive); under `O=C(c1ccc(Br)o1)N1CCN(CCOc2ccccc2)CC1`, -4.13% (inactive). Regarding `COc1cc(NC(=O)CSc2ccc(-c3cccnc3)nn2)cc(OC)c1`, the inhibition is -0.99% (inactive). The value for `CS(=O)(=O)c1sc2nc(-c3ccccc3)cc(-c3ccccc3)c2c1N` was 0.41% (inactive). Under `Cc1ccc(-c2cc(N)on2)cc1` stands 3.55% (inactive); under `Cc1ccc(NC(=O)Cn2nc(C)c3ccccc3c2=O)c(C)c1`, -0.05% (inactive). Under `O=C(Nc1ccccc1F)c1ccc2c(c1)OCO2` stands 4.08% (inactive); under `COc1cc(CNC2CCCC2)c(Br)cc1OCc1ccccc1`, -1.4% (inactive). On to `COc1ccc(C(=O)Nc2ccccc2C(=O)N/N=C/c2ccc(O)c(OC)c2)cc1`, for which the inhibition was 89% (active).

`CCOc1c(Br)cc(/C=C2\C(=O)N(CCC#N)N=C2C)cc1OC`: the inhibition is 32.1% (active). The value for `COc1cc(SC)ccc1C(=O)NCCOc1ccccc1Cl` was 3.08% (inactive).

Regarding `Nc1ccccc1SC(C[N+](=O)[O-])c1ccccc1` (configuration not stated), the inhibition was -4.32% (inactive).

As to `COc1ccc(CNS(=O)(=O)c2cc(-c3cc(C)no3)ccc2C(C)C)cc1`, the inhibition is 6.8% (inactive). Under `O=S(=O)(NC1CCCCC1N1CCN(c2ccccc2F)CC1)c1ccccc1` (configuration not stated) stands 2.71% (inactive).

`CC(C)CNC(=O)CC(c1ccccc1)c1c(O)ccc2ccccc12` (configuration not stated): the inhibition is -0.94% (inactive).

Regarding `Cc1cc(=O)oc2c1ccc1ccccc12`, the inhibition is -1.23% (inactive). `C=CCOc1c(Br)cc(/C=N\n2nnnc2N)cc1OC`: the inhibition was 6.06% (inactive).

As to `Cc1nc(NC(=O)c2cccc(Cl)c2)sc1-c1csc(Nc2cccc(Cl)c2)n1`, the inhibition is 67.3% (active). The value for `CCN(C(=O)COc1ccc(C(=O)c2ccccc2)cc1)c1ccccc1` was 2.9% (inactive). Under `O=C(/C=C/c1cnc2ccccc2n1)NC1CCCCCC1` stands -4.23% (inactive). Under `COc1ccc(C(=O)NCCn2nc(C)cc2C)cc1OC1CCN(C(C)=O)CC1` stands 0.85% (inactive); under `COc1ccc(OC)c(NC(=O)c2ccc3c(c2)CCN3S(C)(=O)=O)c1`, -4.49% (inactive); under `COc1cc2c(C(=O)O)c(C)n(C)c2c2ccccc12`, 1.04% (inactive). For the compound `O=C(NC(=O)N1CCOCC1)c1ccccc1`, the inhibition is 0.55% (inactive).

For the compound `S=c1[nH]c(-c2cccs2)cn1-c1ccccc1`, the inhibition is 8.66% (inactive). `Cc1ccc(-c2csc(N3CCN(c4cc5c(cc4Cl)nc(-c4ccncc4)n5CCOCCO)CC3)n2)cc1`: the inhibition was 0.37% (inactive). Under `Cc1ccc2c(N)c(C(=O)c3ccccc3)sc2n1` stands 1.67% (inactive). Regarding `CC1(C)SC2C(NC(=O)COc3ccccc3)C(=O)N2C1C(=O)O` (configuration not stated), the inhibition is -3.05% (inactive).

As to `O=C(CCN1C(=O)C2C3CCC(C3)C2C1=O)Nc1ccc(Cl)cc1Cl` (configuration not stated), the inhibition is -1.86% (inactive).

Take `COc1ccc(/C=N/Nc2nc3ccccc3c(=O)[nH]2)cc1`: the inhibition was 0.73% (inactive). Under `C=CCn1c(C)cc(C2=NNC(=NCC)SC2)c1C` stands 44.5% (active); under `Cc1csc(NC(=O)CSc2nc(=O)cc(N)n2-c2ccc(F)cc2)n1`, -4.86% (inactive); under `O=C(CCCc1ccccc1)NCc1ccccc1`, -2.48% (inactive). Under `Cc1ccc(NC(=O)C(CC(=O)O)C2CCCO2)c(C)c1` (configuration not stated) stands -2.07% (inactive). For `COc1ccc(C2NC(=S)NC3=C2CCc2ccccc23)cc1OC` (configuration not stated), the inhibition was -4.91% (inactive). Take `Cc1cccc(NC(=O)Nc2ccc(OCc3ccccc3)cc2)n1`: the inhibition was -4.5% (inactive). Consider `OC(c1nc2ccc(F)cc2[nH]1)C(O)c1nc2ccc(F)cc2[nH]1` (configuration not stated), for which the inhibition was -4.25% (inactive). Consider `COc1ccc(-c2nc3cc([N+](=O)[O-])ccc3o2)cc1OC`, for which the inhibition was 1.87% (inactive). Take `CCc1ccccc1OCC(=O)Nc1ccc2c(c1)OCCO2`: the inhibition is -5.09% (inactive).

As for `Cc1ccc(C(=O)COC(=O)c2cccc(N3C(=O)c4c(C)nc5ccccc5c4C3=O)c2)cc1C`, the inhibition is 21.8% (active). Regarding `COc1ccc(/C=N/Nc2ccccc2C(=O)O)cc1`, the inhibition is 24.7% (active). The value for `CCCCCCC(=O)Nc1nc(C)c(-c2csc(Nc3cc(Cl)ccc3OC)n2)s1` was 4.86% (inactive); that for `COc1cc(NS(=O)(=O)c2ccc3ccccc3c2)c2ncccc2c1` was 17.1% (active).

For the compound `CC(C)C[C@H](NC(=O)N1CC(=O)Nc2ccccc21)C(=O)N[C@H](Cc1ccccc1)C(=O)O`, the inhibition is -4.11% (inactive). On to `Cc1cccc(NC(=O)c2cccc(C(=O)Nc3cccc(C)c3C)n2)c1C`, for which the inhibition was -2.8% (inactive). For the compound `CCOc1ccc(C2NC(=S)NC3=C2CCc2ccccc23)cc1` (configuration not stated), the inhibition was 24.1% (active). Regarding `O=C(Nc1ccc(CN2CCOCC2)cc1)c1cc(Cl)ccc1Cl`, the inhibition was -0.42% (inactive). The value for `O=C(COc1nsnc1N1CCOCC1)Nc1ccccc1Cl` was -3.12% (inactive); that for `COc1ccc(C(=O)Nc2ccccc2C(=O)N/N=C/c2ccccc2OC)cc1` was 50.3% (active); that for `COc1cc(SC)ccc1C(=O)Nc1nc(C)cs1` was 82.5% (active). Under `CCOc1ccccc1NS(=O)(=O)c1c[nH]c(C(=O)OC)c1` stands -0.36% (inactive); under `COc1cccc(N(CC(=O)NC2CCCC2)C(=O)Cn2nnc(-c3ccc(C)o3)n2)c1`, 0.72% (inactive); under `Cc1ccc(NC(=O)C(=O)NCc2ccco2)c(C)c1`, -1.76% (inactive). The value for `COc1ccc(-c2cc(C(=O)N3CCN(c4ccc(F)cc4)CC3)no2)cc1` was -0.04% (inactive); that for `Cc1ccc(NC(=O)C(=O)NCc2ccc(/C=N/NC(=O)c3c(C)nc4cc(C)ccn34)o2)cc1` was 0.35% (inactive); that for `CNC(=S)N/N=C/c1ccc(N2CCOCC2)s1` was 5.17% (inactive).

On to `O=C(Nc1ccccc1C(=O)O)c1ccc(N2C(=O)C3CC=CCC3C2=O)cc1` (configuration not stated), for which the inhibition was 19.6% (active).

As for `CCCCOc1ccc(-c2nnc(-c3ccco3)o2)cc1`, the inhibition is -4.76% (inactive). In the case of `COC(=O)C1=C(O)/C(=C/c2ccc(OCC(=O)Nc3ccccc3)cc2)N=C1C`, the inhibition is 3.09% (inactive).

For the compound `CCCS(=O)(=O)N1CCCC(C(=O)NCc2ccco2)C1` (configuration not stated), the inhibition was -2% (inactive). The value for `O=C(O)c1ccc(/C=N/Nc2nc(N3CCCCC3)nc(N3CCCCC3)n2)cc1` was 1.51% (inactive).
